Experimental data: the supplement of paper PMC7380943
Where a name gives a salt, the structure may show the parent alone. ± gives the standard deviation of the averaged measurements.

Assays:
[1] = test system: CLZ3 (HCA2 human fibroblast dual HR-NHEJ reporter); test: NHEJ repair efficiency (GFP+ cells) relative to control (log10 fold); higher = more non-homologous end joining; conditions: 5 µM; doxycycline 0.5 ug/mL
[2] = test system: CLZ3 (HCA2 human fibroblast dual HR-NHEJ reporter); test: HR repair efficiency (tdTomato+ cells) relative to control (log10 fold); higher = more homologous recombination; conditions: 5 µM; doxycycline 0.5 ug/mL
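Throughout, for HR repair efficiency (tdTomato+ cells) relative to control: compound given one day before doxycycline, which switches on I-SceI endonuclease expression to create double-strand breaks within the integrated reporter.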
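Throughout, for NHEJ repair efficiency (GFP+ cells) relative to control: compound given one day ahead of doxycycline, which switches on I-SceI endonuclease to cut the chromosomally integrated reporter and create DSBs.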

Row | Structure (SMILES) | NHEJ repair efficiency (log10) [1] | HR repair efficiency (log10) [2]
1 | CCN1C[C@]2(COC)[C@H](O)C[C@H](OC)[C@]34C1[C@H]([C@H](OC)[C@H]23)[C@@]1(OC(C)=O)C[C@H](OC)[C@@]2(O)C[C@@H]4[C@@H]1[C@H]2OC(=O)c1ccc(OC)cc1 [Yunaconitine] | -0.0536 | -0.204
2 | O=c1ccc2ccc3occc3c2o1 [Isopsoralen] | -0.0427 | -0.0598
3 | CN(C)CCc1ccc(O)cc1 [Hordenine] | -0.0244 | 0.111
4 | CCN1C[C@@]2(COC)[C@H]3[C@@H](OC)[C@H]4C1[C@]3([C@@H](OC)C[C@H]2OC(C)=O)[C@@H]1C[C@@]2(O)[C@H](OC(=O)c3ccccc3)[C@@H]1[C@]4(OC(C)=O)[C@@H](O)[C@@H]2OC [Acetylaconitine] | -0.0797 | -0.0667
5 | CCN1C[C@]2(COC)CC[C@H](O)[C@]34C1[C@H]([C@H](OC)[C@H]23)[C@@]1(O)C[C@H](OC)[C@H]2C[C@@H]4[C@@H]1[C@H]2O [Neoline] | -0.0435 | -0.186
6 | CC1(C)[C@H]2O[C@H]2[C@H]2[C@](C)(O)[C@@H]3CCC4[C@H](O)[C@@]3(C[C@@H](O)[C@@]21O)C[C@@]4(C)O [Rhodojaponin Iii] | 0.0171 | 0.0481
7 | CC(=O)OC[C@]12[C@H](OC(C)=O)[C@H](OC(C)=O)[C@@H]3[C@@H](OC(C)=O)[C@@]14O[C@@]3(C)COC(=O)c1cccnc1CCC(C)C(=O)O[C@@H]([C@H](OC(=O)c1ccccc1)[C@@H]2OC(C)=O)[C@]4(C)O (some centres not stated) [Wilforine] | -0.122 | 0.027
8 | C[C@H]1CC[C@@H]2N(C1)C[C@H]1[C@@H]3C[C@H]4[C@@H](C[C@H](O)[C@H]5C[C@@H](O)CC[C@@]54C)[C@@H]3CC[C@@H]1[C@]2(C)O [Peimine] | -0.07 | -0.0412
9 | COc1ccc(Cc2nccc3cc(OC)c(OC)cc23)cc1OC [Papaverine hydrochloride] | -0.296 | -0.22
10 | COc1cc([C@H]2OC[C@H]3[C@H]2CO[C@@H]3c2cc(OC)c(O[C@@H]3O[C@H](CO)[C@@H](O)[C@H](O)[C@H]3O)c(OC)c2)cc(OC)c1O[C@@H]1O[C@H](CO)[C@@H](O)[C@H](O)[C@H]1O [Eleutheroside D] | 0.0455 | -0.0848
11 | O=c1ccc2cc(O[C@@H]3O[C@H](CO)[C@@H](O)[C@H](O)[C@H]3O)c(O)cc2o1 [Aesculin] | 0.023 | 0.148
12 | COC(=O)C1=CCCN(C)C1 [Arecoline] | 0.0763 | 0.183
13 | C[C@@]12C[C@@H](c3ccoc3)OC(=O)[C@@H]1CC[C@]1(C)[C@H]2[C@@H]2C=C[C@@]1(O)C(=O)O2 [Columbin] | -0.00145 | -0.0272
14 | C=C1[C@H]2C[C@@]3([C@@H]1O)[C@@H](CC2=O)[C@]12[C@@H]4C[C@H]3[C@H]1N(CC)C[C@]4(C)CC[C@@H]2O [Songorine] | -0.0383 | 0.115
15 | CCC1=C[C@H]2CN3CCc4c([nH]c5ccccc45)[C@](C(=O)OC)(C2)[C@H]13 [Catharanthine] | 0.00477 | 0.0298
16 | O=c1cccc2n1C[C@@H]1CNC[C@H]2C1 [Cytisine] | 0.00702 | 0.264
17 | O=C1C=CC(=O)c2c(O)cccc21 [Juglone] | 0.0328 | -0.281
18 | CCN1C[C@]2(COC)[C@H](O)C[C@H](OC)[C@]34C1[C@H]([C@H](OC)[C@H]23)[C@@]1(OC(C)=O)C[C@H](OC)[C@@H]2C[C@@H]4[C@@H]1[C@H]2OC(=O)c1ccccc1 [13-Dehydroxyindaconintine] | 0.0298 | -0.0247
19 | C[C@@H]1CCC=C2C(=O)C[C@H]3OOC(C)(C)[C@H]3[C@]21C [Nardosinone] | -0.0297 | -0.0118
20 | O=c1cccc2n1CC1CC2CN2CCCCC12 (configuration not stated) [Thermopsine] | 0.0072 | -0.25
21 | COC[C@]12CN(C)C3[C@@H]4[C@H](OC)[C@H]1[C@@]3([C@@H](OC)C[C@H]2O)[C@@H]1C[C@@]2(O)[C@H](OC(=O)c3ccccc3)[C@@H]1[C@]4(O)[C@@H](O)[C@@H]2OC [Benzoylmesaconine] | -0.0412 | -0.144
22 | CCN1C[C@]2(COC)CC[C@H](OC)[C@]34C1[C@H](C[C@H]23)[C@@]1(O)C[C@H](OC)[C@H]2C[C@@H]4[C@@H]1[C@H]2O [Talatisamine] | 0.0604 | 0.0585
23 | CCN1C[C@]2(C)CC[C@H](OC)[C@@]34C1[C@]1(OCO[C@@]15C[C@H](OC)[C@H]1C[C@]3(O)[C@@H]5[C@H]1OC)[C@@H](OC(C)=O)[C@H]24 [Deltaline] | -0.125 | -0.263
24 | CCCC[N+]1(C)[C@@H]2C[C@@H](OC(=O)[C@H](CO)c3ccccc3)C[C@H]1[C@@H]1O[C@@H]12 (some centres not stated) [Scopolamine Butylbromide] | -0.172 | 0.0357
25 | CCN1C[C@]2(COC)[C@H](O)C[C@H](OC)[C@@]34[C@@H]5C[C@@]6(O)[C@H](OC(=O)c7ccccc7)[C@@H]5[C@@](O)([C@@H]([C@H](OC)[C@H]23)[C@@H]14)[C@@H](O)[C@@H]6OC [Benzoylaconine] | -0.0909 | 0.0403
26 | O=C1C[C@@H]2OCC=C3CN4CC[C@]56c7ccccc7N1[C@H]5[C@H]2[C@H]3C[C@H]46 [Strychnine] | 0.104 | -0.0183

Row | Structure (SMILES) | NHEJ repair efficiency (log10) [1] | HR repair efficiency (log10) [2]
27 | COc1cc2c(cc1OC)[C@@]13CCN4CC5=CCO[C@H]6CC(=O)N2[C@H]1[C@H]6[C@H]5C[C@H]43 [Brucine] | -0.228 | -0.24
28 | C[C@@H]1CC[C@H]2[C@@H](C)C(=O)O[C@@H]3O[C@@]4(C)CC[C@@H]1[C@]32OO4 [Artemisinin] | 0.1 | 0.328
29 | CCC(C)C(=O)O[C@@H]1[C@@H](OC(C)=O)[C@]2(C)[C@H](C(C)=O)CC[C@@]23O[C@]32CC[C@H]3C[C@@H](O[C@H]4C[C@@H](OC)[C@H](O[C@@H]5O[C@H](C)[C@@H](O)[C@@H](OC)[C@H]5O)[C@@H](C)O4)CC[C@]3(C)[C@@H]12 (some centres not stated) [Tenacissoside H] | -0.0163 | 0.0233
30 | O=C1CCC[C@@H]2[C@H]3CCCN4CCC[C@@H](CN12)[C@@H]34 [Matrine] | -0.00125 | -0.0371
31 | CCN1C[C@]2(COC)[C@H](O)C[C@H](OC)[C@@]34[C@@H]5C[C@@]6(O)[C@H](OC(=O)c7ccccc7)[C@@H]5[C@@](OC(C)=O)([C@@H]([C@H](OC)[C@H]23)[C@@H]14)[C@@H](O)[C@@H]6OC [Aconitine] | -0.148 | 0.0783
32 | C[C@H]1CCC2N(C1)C[C@H]1C3CC4[C@@H](CC(=O)C5C[C@@H](O)CC[C@@]54C)C3CCC1[C@]2(C)O (some centres not stated) [Peiminine] | -0.0507 | 0.0963
33 | CN(C)Cc1c[nH]c2ccccc12 [Gramine] | 0.014 | -0.0905
34 | C=C[C@@H]1C2=CCOC(=O)C2=CO[C@H]1O[C@@H]1O[C@H](CO)[C@@H](O)[C@H](O)[C@H]1O [Gentiopicrin] | -0.0046 | 0.0966
35 | C[C@H]1C(=O)O[C@@H]2CCN3CC=C(COC(=O)[C@](C)(O)[C@]1(C)O)[C@H]23 [Monocrotaline] | -0.0165 | 0.0383
36 | COC[C@@]12CC[C@H](OC)[C@]34C(C([C@H](OC)[C@H]13)[C@]1(OC(C)=O)[C@H]3[C@@H](OC(=O)c5ccccc5)[C@](O)(C[C@H]34)[C@@H](OC)[C@@H]1O)N(C)C2 [Hypaconitine] | 0.0511 | 0.0965
37 | CN[C@@H](Cc1c[nH]c2ccccc12)C(=O)O [Abrine] | -0.159 | -0.21
38 | N#C[C@H](O[C@@H]1O[C@H](CO[C@@H]2O[C@H](CO)[C@@H](O)[C@H](O)[C@H]2O)[C@@H](O)[C@H](O)[C@H]1O)c1ccccc1 [Amygdalin] | -0.0091 | 0.107
39 | COc1ccc2c(c1OC)CN1CCc3cc4c(cc3C1C2)OCO4 (configuration not stated) [Tetrahydroberberine] | -0.000562 | 0.103
40 | COc1cccc2c1cc([N+](=O)[O-])c1c(C(=O)O)cc3c(c12)OCO3 [Aristolochic acid A] | 0.203 | 0.0578
41 | COc1cc2c(cc1O)C[C@@H]1NCCc3cc(OC)c(O)c-2c31 [Norisoboldine] | -0.132 | -0.0981
42 | CCN1C[C@]2(COC)[C@H](O)C[C@H](OC)[C@]34C1[C@H]([C@H](OC)[C@H]23)[C@@]1(OC(C)=O)C[C@H](OC)[C@@]2(O)C[C@@H]4[C@@H]1[C@H]2OC(=O)c1ccccc1 [Indaconitine] | 0.0186 | 0.112
43 | CC(C)=CCOc1c2occc2cc2ccc(=O)oc12 [Imperatorin] | 0.0993 ± 0.22 | 0.135 ± 0.28
44 | CCN1C[C@]2(COC)CC[C@H](O)[C@]34C1[C@@](O)([C@@H](OC)[C@H]23)[C@@]1(O)C[C@H](OC)[C@H]2C[C@@H]4[C@@H]1[C@H]2OC [Delsoline] | -0.0325 | 0.0487
45 | CCN1C[C@]2(COC)CC[C@H](OC)[C@]34C1[C@H]([C@H](OC)[C@H]23)[C@@]1(O)C[C@H](OC)[C@H]2C[C@@H]4[C@@H]1[C@H]2O [Chasmanine] | 0.0232 | -0.00256
46 | CC(C)c1ccc2c(c1O)CC[C@H]1C3=C(CC[C@]21C)C(=O)OC3 [Triptophenolide] | -0.142 ± 0.096 | -0.108 ± 0.2
47 | C=C(C)C1CC=C(C=O)CC1 (configuration not stated) [Perillaldehyde] | 0.0128 | -0.104
48 | COC(=O)C1=CCCN(C)C1 [Arecoline Hydrobromide] | 0.0326 | 0.0648
49 | N#CCc1ccc2c(c1)OCO2 [Homopiperonylonitrile] | 0.103 | 0.127
50 | C[C@H]1CC[C@H]2[C@H](C)[C@@H]3CC[C@@H]4[C@@H](C[C@H]5[C@H]4C[C@@H](O)[C@H]4C[C@@H](O)CC[C@@]45C)[C@@H]3CN2C1 [Hupehenine] | 0.00613 | -0.0543
51 | O=C1C=CC[C@@H]2[C@H]3CCCN4CCC[C@@H](CN12)[C@@H]34 [Sophocarpine] | -0.0254 | 0.165
